Screens from PubChem BioAssay.
Methyltransferases – Primary Screen for Target Class Profiling of Small Molecule Inhibitors of Methyltransferases. 25,000 compounds, 3.9% hits. purified enzyme, MTase-Glo SAH luminescence; active compounds read low. calls only at 40 µM; call rule not given here
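Each enzyme was reacted with SAM and its substrate, with compounds tested once at 40 uM; SAH formed was read by MTase-Glo luminescence.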
Active calls of the source: *; i = inactive; + = active, no number; ! = not active in a repeat. Shown is part of a subset that was picked to be rich in hits. On the % scale 0 is the no-effect control and ±100 the full control effect.

SMILES | Methyltransferases
Cc1ccc(N(C)S(=O)(=O)c2ccc3c(c2)NC(=O)CC(=O)N3)cc1 | i
C[C@H](/C=C/[C@@]1(O)[C@H](C)CC(=O)CC1(C)C)O[C@@H]1O[C@H](CO[C@@H]2OC[C@@H](O)[C@H](O)[C@H]2O)[C@@H](O)[C@H](O)[C@H]1O | i
CC(C)c1ccc(N2C(=O)CSc3c(c4ccccc4n3C)C2C(=O)NCc2ccccc2)cc1 (stereo not drawn) | i
Cn1cc(-c2cnc(Nc3ccc(F)c(Cl)c3)c3c2CCO3)cn1 | i
O=C(NC1CCCC1)c1ccc2c(c1)n(Cc1cccc(F)c1)c(=O)c1ccnn12 | i
Nc1nc(C2CC(O)C2)cc(N2CC(N3CCOCC3)C2)n1 (stereo not drawn) | i
COc1ccc2cc3n(c2c1)CC(C)(C(=O)NC1CCCCC1)N(Cc1ccccc1Cl)C3=O (stereo not drawn) | i
C=C1C(=O)O[C@@H]2/C=C(/C)CC3C=C(C[C@H](OC(=O)/C(C)=C\C)[C@@H]12)C(=O)O3 (stereo partly drawn) | i
C=C1C(=O)OC2/C=C(\C)CC/C=C(\C)CC(OC(C)=O)C12 (stereo not drawn) | i
COc1cccc(CN2C(=O)c3nc4ccccc4n3CC2(C)C(=O)NCc2ccccc2)c1 (stereo not drawn) | i
Cc1ccc(C)c(S(=O)(=O)c2nnn3c2nc(N2CCCC2)c2ccccc23)c1 | i
CC1(C(=O)NC2CCCCCCC2)Cn2c(cc3sccc32)C(=O)N1CCN1CCCCCC1 (stereo not drawn) | i
CCOc1ccccc1CN1C(=O)c2c(C(=O)OC)ncn2CC1(C)C(=O)NCc1ccccc1 (stereo not drawn) | i
Cc1ccc(N2C(=O)c3cc4occc4n3CC2(C)C(=O)NC2CCCCC2C)cc1C (stereo not drawn) | i
NC[C@H](O)c1ccc(O)c(O)c1 | +
CCC(C)NC(=O)c1ccc2c(=O)n(C)c3nnc(SCC(=O)NCc4ccccc4)n3c2c1 (stereo not drawn) | i
CN(C)c1ccc(CNC(=O)c2cc3n(n2)CC(C)(C(=O)NCc2ccc(F)cc2)N(C)C3=O)cc1 (stereo not drawn) | i
NS(=O)(=O)c1cccc2c1c([N+](=O)[O-])cc1nc(O)c(O)nc12 | +
CCOC(=O)c1ccc(Nc2ncnc3ccc(Br)cc23)cc1 | i
Cc1ccc(Nc2ccn3c(=O)n(CC(=O)Nc4ccc(F)cc4F)nc3n2)cc1 | i
C[n+]1cc2c3c(ccc2c2ccc4cc5c(cc4c21)OCO5)OCO3 | +
CCN1CCN(Cc2ccc(NC(=O)c3ccc(C)c(NC(=O)c4cncc(-c5cccs5)c4)c3)cc2C(F)(F)F)CC1 | i
Cc1cc2c(cc3n2CC(C)(C(=O)NC2CCCCCCC2)N(Cc2ccc(F)cc2)C3=O)o1 (stereo not drawn) | i
Cc1ccc2c(c1)c(-n1cccc1)c1n2CC(C)(C(=O)NC2CCCC2)N(Cc2ccco2)C1=O (stereo not drawn) | i
CCC(C)NC(=O)Cn1c(=O)oc2cc(S(=O)(=O)NC3CCCC3)ccc21 (stereo not drawn) | i
SMILES | Methyltransferases
Nc1ccc(-c2nc3ccc(-c4nc5ccc(N)cc5[nH]4)cc3[nH]2)cc1 | i
CCc1cccc(NS(=O)(=O)c2cc3c(cc2Cl)n(C)c(=O)n3C)c1 | i
Oc1ccc2ccccc2c1SSc1c(O)ccc2ccccc12 | +
COC(=O)c1cc2n(n1)CC(C)(C(=O)NC1CCCCCC1)N(Cc1ccc(OC(C)C)cc1)C2=O (stereo not drawn) | i
COc1cccc(C(=O)Cn2nc3n(C)c(=O)c4ccc(C(=O)NC5CCCC5)cc4n3c2=O)c1 | i
OC[C@H]1O[C@@H](Oc2ccc(O)c3cccc(O)c23)[C@H](O)[C@@H](O)[C@@H]1O | +
COc1cccc(CN2C(=O)c3cc4sccc4n3CC2(C)C(=O)NC2CCCCC2)c1 (stereo not drawn) | i
CCCC1c2ccc(C)n2CCN1C(=O)Nc1ccccc1C(F)(F)F (stereo not drawn) | i
COc1cc(/C=C/C(=O)OC[C@H]2O[C@@](CO)(O[C@H]3O[C@H](CO)[C@@H](O)[C@H](O)[C@H]3O)[C@@H](OC(=O)/C=C/c3ccc(O)c(OC)c3)[C@@H]2O)ccc1O | +
Nc1ccc(-c2ccc3ncc4ccc(=O)n(-c5cccc(C(F)(F)F)c5)c4c3c2)cn1 | +
C[C@@H]1C(=O)O[C@H]2[C@H]1CC[C@@]1(C)C(=O)C=C[C@@](C)(O)[C@H]21 | i
COc1ccc(NC(=O)N2Cc3c(sc4c3CCCC4)-n3cccc3C2c2cccc(OC)c2)cc1 (stereo not drawn) | i
Cc1cc(O[C@@H]2O[C@H](COC(=O)CC(=O)O)[C@@H](O)[C@H](O)[C@H]2O)c(C(C)C)cc1O | i
CCOc1ccc(-c2ccnc(NC[C@@H]3CCCO3)n2)cc1C(=O)O | i
CCOC(=O)c1cc2n(n1)CC(C)(C(=O)NCc1ccccc1)N(c1cc(C)ccc1C)C2=O (stereo not drawn) | i
Cc1cc2c(cc3n2CC(C)(C(=O)NC2CCCCCC2)N(Cc2ccco2)C3=O)o1 (stereo not drawn) | i
O=c1[nH]c2ccc(S(=O)(=O)NCc3ccccc3Cl)cc2[nH]1 | i
Oc1cc(CNC(=S)/C=C/c2cc(O)c(O)c(Br)c2)cc(O)c1O | +
COc1cc(/C=N\NC(=O)c2ccc3c(c2)OCO3)ccc1OCc1ccccc1 | +
C=C1C(OC2OC(CO)C(O)C(O)C2O)CC2C(C)(C)C(O)CCC2(C)C1CC/C(C)=C\COC(=O)CC(=O)O (stereo not drawn) | +
O=C(Cn1nc2nc(Nc3ccc(F)cc3)ccn2c1=O)Nc1ccccc1 | i
CCC(C)NC(=O)c1ccc2c(=O)n(C)c3nn(CC(=O)Nc4cccc(Cl)c4)c(=O)n3c2c1 (stereo not drawn) | i
O=C(O)C1(Cc2cccc(Nc3nccs3)n2)CCC(Oc2cccc(Cl)c2F)CC1 (stereo not drawn) | +!
Cc1ccc(C)c(Cn2nc3n(C(C)C)c(=O)c4ccc(C(=O)NC5CCCC5)cc4n3c2=O)c1 | i
Cc1ccc(NC(=O)Cn2nc3nc(Nc4ccc(C)cc4)ccn3c2=O)cc1 | i
SMILES | Methyltransferases
CCCN(CCC)CCN1C(=O)c2cc3sc(CC)cc3n2CC1(C)C(=O)NC1CCCCC1 (stereo not drawn) | i
O=C(CCc1nnc2n(CCc3ccccc3)c(=O)c3ccccc3n12)NC1CCN(Cc2ccccc2)CC1 | i
COc1ccc(-c2cc3n(n2)CC(C)(C(=O)NCc2ccccc2)N(Cc2ccc(N(C)C)cc2)C3=O)cc1 (stereo not drawn) | i
C[C@@]1(C2CCCC2)Cc2cc(OCC(=O)O)c(Cl)c(Cl)c2C1=O | +
CCCn1c(C)cnc1CCNC(=O)CC1CCN(C(C)=O)CC1 | i
CCCN1C(=O)c2c(C(=O)NCCc3ccc(Cl)cc3)ncn2CC1(C)C(=O)NCCC(C)C (stereo not drawn) | i
O=C(CCn1ccc2cc(S(=O)(=O)N3CCCCC3)ccc21)NCc1cccnc1 | i
